Reference: PubChem BioAssay (NCI)
The panel holds about 83,000 compounds, 20% with a hit somewhere; the sample as a whole holds those more often.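 For each line, cells grew in 96-well plates with the test compound present at a single concentration for 48 hours.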 The source made the active and inactive calls. Rule for the calls: active = growth percent below 10; inactive = the rest.

What was measured:
Assay in all cases: NCI-60 one-dose screen, 48 h (100 = growth as untreated, 0 = no growth, -100 = all killed)
Conditions in all cases: 10 µM unless noted
[1] = system: NCI-H23 lung
[2] = system: NCI-H226 lung
[3] = system: NCI-H322M lung
[4] = system: HOP-62 NSCLC
[5] = system: NCI-H460 lung
[6] = system: HOP-92 NSCLC
[7] = system: NCI-H522 lung
[8] = system: A549/ATCC NSCLC
[9] = system: 786-0 renal
[10] = system: COLO 205 colon
[11] = system: DU-145 prostate
[12] = system: K-562 leukemia
[13] = system: MALME-3M melanoma
[14] = system: MDA-MB-231 breast
[15] = system: RXF 393 renal
[16] = system: SF-268 CNS
[17] = system: SF-295 CNS
[18] = system: SF-539 CNS
[19] = system: UACC-257 melanoma
[20] = system: M14 melanoma

Measured: growth

CN(CCSSCCN1CCOCC1)C(=O)Oc1cc2c(c3ccccc13)[C@H](CCl)CN2C(=O)c1cc2cc(OCCCN3CCC3)ccc2[nH]1
active: [1] -67.5% | [2] -11.7% | [3] -3.1% | [4] -64.7% | [5] -23.3% | [6] -14.1% | [7] -66.4% | [8] -45.8% | [9] -35% | [10] -74% | [11] -70.8% | [12] -34.6% | [13] -79.5% | [14] -23.7% | [15] -77.4% | [16] 3.42% | [17] 1.02% | [18] -86.2% | [19] -17.1% | [20] -72.5%

CCOc1ccc(-c2cc(-c3cc(C(C)C)c(O)cc3C)nn2-c2ccc(S(N)(=O)=O)cc2)cc1
active: [7] 1.3%
inactive: [1] 27.6% | [2] 67.4% | [3] 66.6% | [4] 65.4% | [5] 23.9% | [6] 47.4% | [8] 32% | [9] 37.1% | [10] 131% | [11] 34.6% | [12] 12.4% | [13] 65.8% | [14] 37.5% | [15] 38.9% | [16] 44.1% | [17] 35.6% | [18] 11.9% | [19] 46.8% | [20] 49.3%

N#CC1=C(c2cccs2)Nc2c(c(-c3ccccc3)nn2-c2ccccc2)C12C(=O)Nc1ccc(Br)cc12 (stereo not given)
active: [1] 2.18% | [4] -75.2% | [5] -46.7% | [6] -24.7% | [7] -12.4% | [8] -9.72% | [9] -22.7% | [10] -83% | [12] 2.75% | [13] -18.7% | [14] -34% | [15] -39.7% | [17] -37.3% | [18] -62.4% | [20] -72.1%
inactive: [2] 13% | [3] 26.9% | [11] 31.5% | [16] 15.7% | [19] 35.8%

OCCn1cc(-c2nc3ccc4[nH]ncc4c3c3c2CCCC3)cn1
active: [15] -12.6%
inactive: [1] 43.1% | [2] 17.9% | [3] 68.5% | [4] 57.7% | [5] 20% | [6] 51.8% | [7] 38.9% | [8] 26.6% | [9] 43.1% | [10] 32.8% | [11] 36.2% | [12] 21.4% | [13] 24.1% | [14] 54.9% | [16] 64% | [17] 60.9% | [18] 36.2% | [19] 58% | [20] 22.6%

COC(=O)c1cc(C(=O)C(F)(F)F)n2c3ccccc3c3ccccc3c12
inactive: [1] 83.6% | [2] 52.6% | [3] 90.8% | [4] 41.1% | [5] 62.1% | [6] 59.2% | [7] 96% | [8] 92.8% | [9] 24.2% | [10] 79.7% | [11] 96% | [12] 82.6% | [13] 104% | [14] 42.4% | [15] 69.2% | [16] 83.4% | [17] 37.2% | [18] 67.5% | [19] 110% | [20] 87.6%

Cc1ccc(/C=C/C(=O)c2ccc(S(=O)(=O)NCCNc3nc(N(C)C)nc(N4CCOCC4)n3)cc2)cc1
active: [12] 6.8%
inactive: [1] 95% | [2] 91.7% | [3] 93.7% | [4] 114% | [5] 103% | [6] 93.2% | [7] 72.3% | [8] 80.4% | [9] 73% | [10] 114% | [11] 95.3% | [13] 108% | [14] 85% | [15] 85% | [16] 79.6% | [17] 94.4% | [18] 81.7% | [19] 85.7% | [20] 95.5%

COc1ccc(C2=NN(C(=O)[C@H]3[C@@H](c4ccco4)c4sc(=O)[nH]c4S[C@@H]3C)C(c3ccc4ccccc4c3)C2)cc1 (stereo not given in full)
active: [7] 4.06% | [10] 7.92%
inactive: [1] 33.8% | [2] 29.3% | [3] 49.1% | [4] 59.7% | [5] 23.8% | [6] 29.1% | [8] 17.6% | [9] 44.6% | [11] 62.7% | [12] 16% | [13] 50.6% | [14] 47.5% | [15] 11.2% | [16] 45.3% | [17] 38.6% | [18] 28.6% | [19] 43.2% | [20] 24.1%
